According to PubChem BioAssay AID2451 (National Center for Advancing Translational Sciences (NCATS), 2010):
Screen size: about 290,000 compounds; about 2,100 (0.72%) were called active. Another 4% or so got no clear call; they are omitted. The full list was thinned out, with actives kept by preference. Values without a mark were called inactive. Calls follow the shape of the dose curve; as a rule, active = well fitted inhibition curve with a large enough effect; inconclusive = small, poorly fitted or top-dose-only effect, or effect the other way; inactive = flat fitted curve, though single readings scatter.

Target: Fructose-bisphosphate aldolase (Giardia intestinalis (strain ATCC 50803 / WB clone C6)) (UniProt A8B2U2)
Sequence (A8B2U2 whole entry, looked up): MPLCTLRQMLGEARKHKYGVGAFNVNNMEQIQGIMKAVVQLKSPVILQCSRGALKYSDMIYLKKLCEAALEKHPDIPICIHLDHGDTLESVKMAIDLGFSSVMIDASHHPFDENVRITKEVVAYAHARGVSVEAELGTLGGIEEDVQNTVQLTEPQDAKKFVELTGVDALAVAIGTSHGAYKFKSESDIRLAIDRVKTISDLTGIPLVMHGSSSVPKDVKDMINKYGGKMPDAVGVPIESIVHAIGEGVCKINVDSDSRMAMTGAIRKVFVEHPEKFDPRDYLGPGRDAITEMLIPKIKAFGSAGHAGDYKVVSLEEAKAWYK
Experiment: qHTS Assay for Inhibitors of Fructose-1,6-bisphosphate Aldolase from Giardia Lamblia; also: nearly all actives have a fitted effect of over 55% in size
Settings: purified Giardia FBPA; series mostly up to 59.6 µM; activity, negative = inhibition: at the top concentration
Summary of the method: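 Giardia FBPA (40 nM reagent) was preincubated 10 min at RT with compound (up to 57.5 uM final), then substrate plus GAPDH/TPI/NAD/arsenate coupling system with diaphorase/resazurin was added; resorufin fluorescence (525/598 nm) was read after 20 min.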
% is scaled to controls: 0 for no effect and ±100 for the full control effect; potency is read from the fitted curve at half-maximal effect.

SMILES	activity, negative = inhibition [%]	Potency
COc1ccccc1NC(=O)N1C[C@@H]2C[C@@H](C1)c1cccc(=O)n1C2	11.9	
Cc1ccc(CC2CC(=O)N(c3nc(C)cc(C)n3)C2=O)cc1 (stereo not given)	3.28	
O=C(NC(=S)Nc1ccc(Cl)cc1Cl)C1CC1	-5.9	
CSc1ccccc1NC(=O)c1ccc2c(c1)CCN2S(C)(=O)=O	-3.55	
CC(C)CCNC(=O)c1ccc2c(Cl)c3c(nc2c1)CCC3	8.8	
O=C(O)c1c(NC(=O)N2CCCC2)sc2c1CCCC2	-17.4	
CN=C1S/C(=C\c2ccc(Sc3ccc(Cl)cc3)o2)C(=O)N1C	-1.64	
CCN1CCN(C(=O)C2CCCN(S(=O)(=O)c3ccc(OC)c(OC)c3)C2)CC1 (stereo not given)	5.43	
O=c1[nH]c(=S)[nH]c2[nH]c(=S)[nH]c12		12.6 µM (active)
CCN(CC)Cc1c(C(=O)N/N=C/c2cccc(OCc3ccc(F)cc3)c2)nnn1-c1nonc1N	-21.4	
Cc1ccc(C(=O)Nc2nnc(C3=COCCO3)o2)cc1C		31.6 µM (active)
CCOc1ccc(N(CC(=O)NCCc2ccc(F)cc2)S(=O)(=O)c2ccccc2)cc1	-4.82	
CN1C(=O)/C(=C\c2ccc(-c3ccccc3)o2)SC1=S		4.46 µM (active)
O=C(NC(c1ccccc1)c1ccccc1)N1CCN(CCO)CC1	2.22	
Cc1nnc(SCC2=C(C(=O)O)N3C(=O)C(NC(=O)Cn4nc(C)c(Cl)c4C)C3SC2)s1 (stereo not given)		22.3 µM (active)
Cc1ccccc1NC(=O)C1CCN(C(=O)NC2CCCCC2)CC1	6.06	
COc1ccccc1CN1CC2(CCN(S(=O)(=O)c3ccccc3)CC2)C1	1.62	
COC(=O)c1cc(S(=O)(=O)N2CCN(c3cc(C)ccc3C)CC2)c[nH]1	-28.7	
COc1cc(NC(=O)NCC2CCN(Cc3ccc(C)cc3)CC2)cc(OC)c1OC	8.41	
S=C(c1ccccc1)N1CCCC1	-8.06	
COC(=O)c1ccccc1NC(=S)NC(=O)c1ccccc1F	-16.7	
Cc1cccc(N(Cc2ccccc2)C(=O)c2ccccc2F)c1	7.97	
CC[C@]1(c2ccccc2OC)C(=O)N(C(=O)OC)N1C(=O)OC	5.5	
CS(=O)(=O)N1CCN(C(=O)Cc2ccccc2)CC1	1.56	
COC(=O)C1=CN(c2ccc(F)c(F)c2)C=C(C(=O)OC)C1c1ccc([N+](=O)[O-])cc1	0.105	
COc1cc(C(=S)N2CCOCC2)cc(OC)c1OC(=O)c1ccc([N+](=O)[O-])cc1[N+](=O)[O-]	-13.1	
Oc1cc(O)c2c(c1)OC(c1ccc(O)c(O)c1)C(O)C2 (stereo not given)		9.98 µM (active)
Cn1c(SCC(=O)N/N=C/c2ccc(O)c(O)c2)nc2ccccc21	-28.4	

SMILES	activity, negative = inhibition [%]	Potency
CSc1ccc(S(=O)(=O)N2CCC(C(=O)NCCc3ccccc3)CC2)cc1	10.5	
Cc1cc(C)c(C#N)c(N2CCC(C(N)=O)CC2)n1	4.78	
COc1ccccc1CC(=O)Nc1ccc(S(=O)(=O)N2CCCC2)cc1	3.51	
O=S(=O)(Nc1ccc2nc(-c3ccco3)[nH]c2c1)c1ccccc1		19.9 µM (active)
CC(=O)c1ccc(N2CCN(S(=O)(=O)c3ccc4c(c3)CC(=O)N4C)CC2)cc1	-5.35	
COc1ccc(-c2ccc(C3C4C=CCCC4(C)C(=O)N3Cc3ccccc3)c(F)c2)cc1OC (stereo not given)	-2.7	
CN(Cc1ccccc1)C(=O)c1cccc(C(=O)N(C)Cc2ccccc2)c1	-0.983	
Cn1c(CCN2CCCC2)nc2cc(NS(=O)(=O)c3ccccc3)ccc21	-18.8	
O=C(Nc1ccc(O)cc1)c1ccc(NC(=O)c2ccco2)cc1	4.74	
Cc1ccc(SCCSc2ncccn2)cc1	2.18	
O=C(COC(=O)Cc1ccc(F)cc1)Nc1cc(S(=O)(=O)N2CCOCC2)ccc1N1CCCC1	3.37	
COc1ccc(CNC(=O)c2cc(=O)c3c(C)cc(C)cc3o2)cc1	-2.56	
Cc1c(C)c(C)c2[nH]c(=S)[nH]c2c1C	-0.981	
COc1ccc(NC(=O)C(CC(C)C)NC(=O)C2CCC(C)CC2)cc1 (stereo not given)	-1.41	
Brc1ccc(OCCn2ccnc2)cc1	0.307	
COc1ccccc1C1C(C(N)=O)=C(C)Nc2nc(CCCO)nn21 (stereo not given)	-8.27	
Cc1nc(N2CCOCC2)sc1C(=O)NN		12.6 µM (active)
Cc1cc(C)c2c(=O)[nH]c(SCC(=O)Nc3ccc(Br)cc3)nc2n1		31.6 µM (active)
Clc1cccc(CN2COc3c(cc(Cl)c4cccnc34)C2)c1		17.7 µM (active)
CC(=O)NC(CC(=O)Nc1nccs1)c1ccccc1 (stereo not given)	19.9	
O=C(NCCCc1ccccc1)c1cc(COc2c(F)cccc2F)on1	-2.9	
CCOC(=O)[C@@H]1[C@H]2COc3cc(OC)ccc3[C@@H]2N2C(=O)N(c3cccc(C)c3)C(=O)[C@@]12C	7.91	
Cc1ccc2c(Cl)c(C(=O)NCCCn3ccnc3)sc2c1	0.0784	
OCCN1CCN(C(=S)c2ccc(-c3ccccc3)cc2)CC1		11.2 µM (active)
CSc1nnc(C2CCCN(CC(=O)Nc3ccccc3N3CCOCC3)C2)n1C(C)C (stereo not given)	13.2	
CCN(CC(=O)Nc1ccc(S(=O)(=O)N2CCCC2)cc1)CC(=O)Nc1cccc(OC)c1		5 µM (active)
Cc1ccc(OCCCCc2c(C)n[nH]c2C)cc1		20 µM (active)
